Source: PubChem BioAssay AID686979 (National Center for Advancing Translational Sciences (NCATS), 2013)
Hit rate of the full screen: of about 420,000 compounds, about 50,000 (12%) were called active. A call without a number means that no potency is given here. Another 26% or so got no clear call; they are omitted. The call rests on the fitted dose curve; in most records, active means well fitted inhibition curve with a large enough effect; inconclusive means small, poorly fitted or top-dose-only effect; inactive means flat fitted curve, though single readings scatter. Only a selection was taken, and actives are over-represented in it overall.

assay: qHTS for Inhibitors of human tyrosyl-DNA phosphodiesterase 1 (TDP1): qHTS in cells in presence of CPT; conditions: chicken DT40 Tdp1-/-;hTDP1 cells + 20 nM CPT, ATP luminescence, 48 h; series mostly up to 46.2 µM; further: nearly all actives have a fitted effect of over 55% in size
In short: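 Chicken DT40 Tdp1-/- cells stably complemented with human TDP1 were seeded at 400 cells/well in medium containing 20 nM camptothecin, exposed to pin-transferred compounds, and grown at 37 °C for at least 48 hr. Viability was read as ATP luminescence.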
Potency means the concentration at half of the fitted maximal effect.

Row | SMILES | Potency
1 | O=C(NC(=S)Nc1ncccn1)c1ccccc1Br | inactive
2 | S=C(NCc1ccc(Cl)cc1)NC1CCCCC1 | inactive
3 | C[n+]1cc(-c2ccccc2)oc1-c1ccccc1 | inactive
4 | CCc1ccccc1NC(=O)c1ccc2c(c1)CCN2S(C)(=O)=O | inactive
5 | CCOc1ccc(CNC(=O)C2CCCN(c3nnc(C)c4c(C)n(-c5ccccc5)nc34)C2)cc1 (stereo unspecified) | 13 µM (active)
6 | O=C(c1ccc(Br)o1)N1CCN(CCOc2ccccc2)CC1 | inactive
7 | COc1cccc(/C=N\Nc2nncc(-c3ccccc3)n2)c1 | inactive
8 | Cc1nc2ccc(S(=O)(=O)N(C)CC(=O)NC(C)c3ccccc3)cc2s1 (stereo unspecified) | inactive
9 | Cc1ccc(S(=O)(=O)N2C[C@@H]3CCCC[C@@H]3[C@@H](C)[C@H]2c2cn(Cc3ccccc3)c3ccc(F)cc23)cc1 | 6.51 µM (active)
10 | CCOC(=O)c1cccc(NC(=O)c2ccc(F)cc2F)c1 | inactive
11 | CCc1nonc1NC(=O)c1oc2ccc(Cl)cc2c1C | inactive
12 | COc1ccc(C(=O)CN2C(=O)NC(C)(c3ccc(C)cc3)C2=O)cc1OC (stereo unspecified) | inactive
13 | O=C(Nc1ccccc1)Nc1nc2ccccc2s1 | inactive
14 | CC1(C)CC(=O)C=C(c2cccc3c2Oc2ccccc2S3)C1 | inactive
15 | CC(C)CC1(C)NC(=O)N(CC(=O)Nc2ccc3c(c2)OCCO3)C1=O (stereo unspecified) | inactive
16 | COCCNC(=O)c1ccc2c(c1)ncn2-c1ccc(C)c(Cl)c1 | inactive
17 | C/C=C/C=C/C(=O)OCC(=O)Nc1ccc(Cl)cc1 | inactive
18 | CC(C)(C)OC(=O)C[C@@H]1C/C=C\C[C@@H](CC(=O)NCCO)C(=O)N[C@H](Cc2c[nH]c3ccccc23)COC1=O | inactive
19 | COc1ccc(NC(=O)Cn2cc(C(=O)c3ccncc3)c(=O)c3cc(C)ccc32)cc1Cl | inactive
20 | CCN1CCc2nc(NC(=O)c3cc(F)c(F)cc3Cl)sc2C1 | inactive
21 | CCc1nnc(NC(=O)CSc2nc3ccccc3c(=O)n2CCCOC)s1 | inactive

Row | SMILES | Potency
22 | CO/N=C(\C(=O)N[C@@H]1C(=O)N2C(C(=O)O)=C(C[N+]3(C)CCCC3)CS[C@H]12)c1csc(N)n1 | inactive
23 | CCCSc1nc2c(c(=O)[nH]c(=O)n2C)n1CCc1ccccc1 | inactive
24 | O=C(O)CSCc1nc2ccccc2s1 | inactive
25 | CC(C)CN(Cc1c(O)ccc2c(=O)c(-c3ccccc3)coc12)CC(C)C | 5.17 µM (active)
26 | COc1ccc(CCNC(=O)c2cc3cccc4c3n2CC(C)S4)c(OC)c1OC (stereo unspecified) | 20.6 µM (active)
27 | CCOC(=O)/C(=C\c1ccc([N+](=O)[O-])cc1)C(=O)c1cc(C(C)=O)c(Nc2ccccc2)s1 | 0.58 µM (active)
28 | COc1ccc(Cl)cc1C(=O)OCC(=O)NCc1cccs1 | inactive
29 | O=S(=O)(Nc1cc(Cl)ccc1N1CCOCC1)c1ccccc1Cl | inactive
30 | N#CC1=C(N)Oc2c(ccc3cccnc23)C1c1ccncc1 (stereo unspecified) | inactive
31 | CCc1nn(CCCC(=O)NC(C)c2ccccc2)c(=O)c2cc3occc3n12 (stereo unspecified) | inactive
32 | CC(O)c1nc2ccccc2n1Cc1ccc([N+](=O)[O-])cc1 (stereo unspecified) | inactive
33 | O=C(Nc1ccc(F)cc1)c1cc2c(s1)CCCC2 | inactive
34 | O=C(CCCOc1ccccc1)NNC(=O)c1ccc(Cl)cc1 | inactive
35 | CCN(CC(=O)Nc1ccc2c(c1)OCCO2)Cc1cc(=O)oc2cc(C)c(C)cc12 | inactive
36 | COC(=O)C[C@H]1C[C@@H]2c3cc(N(C)C)ccc3O[C@@H]2[C@H](CO)O1 | inactive
37 | COc1ccc(Cc2nnc(N/N=C/c3ccccc3O)[nH]c2=O)cc1OC | 0.0184 µM (active)
38 | COc1ccc(CNC(=O)CN2C(=O)NC3(CCCc4sccc43)C2=O)cc1 (stereo unspecified) | inactive
39 | COc1ccc(Sc2nc(-c3ccccc3)ncc2OC)cc1 | inactive
40 | O=C(Nc1ccncc1)c1ccccc1[N+](=O)[O-] | inactive
41 | COc1ccccc1-c1nnc(-c2ccc(F)cc2)o1 | inactive
42 | CCOC(=O)c1cc(S(=O)(=O)NCCc2ccc(OC)c(OC)c2)cn1C | inactive

Row | SMILES | Potency
43 | CC(=O)Nc1ccc(S(=O)(=O)N(C)CC(=O)NCCC2=CCCCC2)cc1 | inactive
44 | O=C(OCCN1C(=O)c2ccccc2C1=O)[C@@H]1CC(O)CN1S(=O)(=O)c1ccccc1[N+](=O)[O-] (stereo partly specified) | inactive
45 | CC(C)(C)c1ccc(CCC2OCC(CN3CCOCC3)O2)cc1 (stereo unspecified) | 20.6 µM (active)
46 | CCCN(CCC)C(=O)C1CCCN(c2ncnc3c2nc2n3CCCCC2)C1 (stereo unspecified) | 14.6 µM (active)
47 | CCCC(=O)Nc1cccc(NC(=S)NC(=O)C(C)Oc2ccc(Cl)cc2Cl)c1 (stereo unspecified) | inactive
48 | CCOC(=O)C1=C(C)N(C[C@@H]2CC[C@@H](Cc3ccc(-c4ccccc4)cc3)O2)C(=O)NC1c1ccc([N+](=O)[O-])cc1 (stereo partly specified) | 23.1 µM (active)
49 | COc1ccccc1CNC(=O)CS(=O)(=O)c1cccc2nsnc12 | inactive
50 | COc1cc(C(=O)NN(CCC#N)C2=NS(=O)(=O)c3ccccc32)cc(OC)c1OC | inactive
51 | CCc1cccc(C)c1N1C(=O)CN(Cc2ccccc2)C1=S | inactive
52 | Cc1cccn2cc(-c3cccc(S(=O)(=O)N4CCCCC4)c3)nc12 | inactive
53 | O=C(Nc1nnc(C2CC(=O)N(c3ccc(Cl)cc3)C2)s1)c1ccco1 (stereo unspecified) | inactive
54 | COc1ccccc1NC(=O)CSc1nnc(Cn2nnc(-c3ccccc3)n2)n1-c1ccccc1 | 18.4 µM (active)
55 | Cc1ccn2cc(C(=O)NC3CCN(Cc4ccccc4)CC3)nc2c1 | inactive
56 | CNN/C(N=Cc1ccc([N+](=O)[O-])s1)=N\S(=O)(=O)c1cc(C)c(Cl)cc1SCc1ccccc1 | 1.16 µM (active)
57 | O=C(NCc1ccccc1Cl)C1CCC(CNc2c(N3CCCCC3)c(=O)c2=O)CC1 (stereo unspecified) | inactive
58 | Cn1nc(-c2ccccc2)c(CSc2cccc(Cl)c2)c1Cl | 16.4 µM (active)
59 | COc1ccc(NC(=O)CCS(=O)(=O)c2cc3c(cc2Cl)NC(=O)CO3)cc1OC | inactive
60 | COc1cccc(-c2cccc(NC(=O)C3CCN(C4CCC4)CC3)c2)c1 | inactive
61 | CCC(C(=O)Nc1ccc2c(c1)OCCO2)c1ccccc1 (stereo unspecified) | inactive
